Compound activity as filed in PubChem.
IEC-6 tox – cytotoxicity in IEC-6 intestinal epithelial cells, primary screen, cytotoxicity control for KLF5 inhibitor project, cell-based, luminescence. inhibition, % at 5 µM. 290,000 compounds, 0.78% hits. IEC-6 cytotoxicity, luminescence viability
APP 5UTR inh – inhibitors of APP translation via 5'UTR reporter, primary screen, APP 5'UTR luciferase, SH-SY5Y cells; SH-SY5Y APP 5'UTR-luciferase reporter, luminescence; 190,000 compounds, 0.82% hits; AID 1285, 2008; inhibition, % at 2 µM;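 active = inhibition above a set limit, derived from the sample mean plus 3 SD, cut at about 45% in these data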
Ba/F3 V617F tox – reduced viability of JAK2V617F-dependent Ba/F3 cells, primary screen, JAK2V617F inhibitor project, cell-based, Ba/F3 EpoR-JAK2V617F, luminescence; inhibition, % at 5.6 µM; ATP luminescence; 220,000 compounds, 1.1% hits;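 active = inhibition above the campaign mean plus 3 SD over all tested compounds, cut at about 24% in these data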;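 note: cytokine-independent growth of Ba/F3 cells driven by EpoR plus mutant JAK2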
BaF3 parental – parental Ba/F3 cell viability inhibition, counter-screen for JAK2V617F inhibitor project, murine pro-B, CellTiter-Glo luminescence; CellTiter-Glo ATP luminescence; inhibition, % at 5.6 µM; 220,000 compounds, 1.1% hits; AID 1486, 2009;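 active = inhibition above a per-campaign cutoff, the mean inhibition of all tested compounds plus 3 SD, cut at about 27% in these data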
KLF5 inh – KLF5 expression inhibitors, primary screen, DLD-1 cells, luminescence; 290,000 compounds, 0.23% hits; inhibition, % at 5 µM; DLD-1 KLF5 promoter-luciferase reporter; AID 1700, 2009;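 active = inhibition above a per-plate limit of that plate's mean compound inhibition plus 3 SD, cut at about 60% in these data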;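 note: higher means less KLF5 promoter-driven luciferase light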
IEC-6 cytotox cf – cytotoxic compounds in IEC-6 epithelial cells, confirmation, cytotoxicity control, cell-based, luminescence; AID 1907, 2009; inhibition, % at 5 µM; 1,900 compounds, 63% hits; shares compounds with IEC-6 tox; IEC-6 rat intestinal epithelial viability
Of the large screens only hits and unclear results are named; the others gave an inactive call (follow-up assays come after a bar, where shown). Shown are actives, neighbours in structure and some others; about 1.9% of the full set was active somewhere. Cut-off read from the data, not from the text of the source, unless noted: active = inhibition above about 22%; inactive = the rest.

CC1CCN(Cc2ccc(-c3nnn(CC(=O)Nc4ccccc4Cl)n3)cc2)CC1	IEC-6 tox 34 | IEC-6 cytotox cf 26
NCC(=O)Nc1ccc(Cl)cc1C(=O)c1ccc[nH]1	IEC-6 tox 31, Ba/F3 V617F tox 58, BaF3 parental 37 (no result: APP 5UTR inh) | IEC-6 cytotox cf inactive
Cn1ccsc1=NC(=O)c1ccc([N+](=O)[O-])o1	IEC-6 tox 67 (no result: APP 5UTR inh, Ba/F3 V617F tox, BaF3 parental) | IEC-6 cytotox cf inactive
COc1ccc(N(CC(=O)Nc2cc(Cl)ccc2C)S(=O)(=O)c2c(C)n[nH]c2C)cc1	IEC-6 tox 38 (no result: APP 5UTR inh, Ba/F3 V617F tox, BaF3 parental) | IEC-6 cytotox cf inactive
CN1C(=O)c2ccc(C(=O)Nc3ccccc3O)cc2C1=O	none (no result: APP 5UTR inh, Ba/F3 V617F tox, BaF3 parental)
CCOC(=O)N1CCN(C(=O)CN(c2ccc(OCC)cc2)S(C)(=O)=O)CC1	none
CN1/C(=C\C=C2/C(=O)Oc3ccccc3C2=O)C(C)(C)c2ccccc21	none
CCc1nn(C(C)C(=O)N2CCN(c3ccc(OC)cc3)CC2)c(=O)c2cc3occc3n12 (stereo not given)	IEC-6 tox 44 (no result: APP 5UTR inh, Ba/F3 V617F tox, BaF3 parental) | IEC-6 cytotox cf 24
Cc1cc(C(=O)NNc2ccc(F)cc2F)no1	IEC-6 tox 32 (no result: APP 5UTR inh) | IEC-6 cytotox cf inactive
COc1ccc(-n2c(SCC(=O)Nc3ncc(Cl)cc3Cl)nc3ccccc32)cc1	IEC-6 tox 69 | IEC-6 cytotox cf 39
OC(CNCc1ccccc1Cl)C(F)(F)F (stereo not given)	none
CC(=O)c1c(-c2ccccc2)c2cc(Cl)ccc2n(C)c1=O	IEC-6 tox 22 (no result: APP 5UTR inh, Ba/F3 V617F tox, BaF3 parental) | IEC-6 cytotox cf inactive
CCc1cc2ccc(C)c(C)c2nc1SCC(=O)Nc1cc(C)on1	IEC-6 tox 35 (no result: APP 5UTR inh, Ba/F3 V617F tox, BaF3 parental) | IEC-6 cytotox cf 32
CNC[C@@H](Cc1ccccc1)NC[C@@H](CC1CCCCC1)NCCCc1ccccc1	IEC-6 tox 102 (no result: APP 5UTR inh, Ba/F3 V617F tox, BaF3 parental) | IEC-6 cytotox cf 71
COc1ccc(CNC(=O)C(c2ccncc2)N(C(=O)Cc2cccs2)c2ccccc2)cc1 (stereo not given)	none (no result: APP 5UTR inh)
Cc1cc(C)c(C(=O)CSc2nc3ccccc3c(=O)[nH]2)cc1C	IEC-6 tox 71 | IEC-6 cytotox cf 52
COc1cccc2c1O/C(=N\O)C(C(=O)Nc1ccc(C)cc1)C2 (stereo not given)	IEC-6 tox 52 (no result: APP 5UTR inh, Ba/F3 V617F tox, BaF3 parental) | IEC-6 cytotox cf 33
CCCc1cc(=O)n2[nH]cc(-c3ccc(Cl)cc3)c2n1	IEC-6 tox 23 (no result: APP 5UTR inh, Ba/F3 V617F tox, BaF3 parental) | IEC-6 cytotox cf inactive
CCc1ccccc1N(C)S(=O)(=O)c1ccc(-c2cc(C)no2)s1	IEC-6 tox 47 (no result: APP 5UTR inh, Ba/F3 V617F tox, BaF3 parental) | IEC-6 cytotox cf inactive
CS(=O)(=O)Nc1ccc(S(=O)(=O)N2CCCCCC2)cc1	none (no result: APP 5UTR inh, Ba/F3 V617F tox, BaF3 parental)
c1csc(-c2nc3c4ccccc4c4ccccc4c3[nH]2)c1	IEC-6 tox 24 | IEC-6 cytotox cf 23
COc1ccc(C2C(C(=O)Nc3cc(OC)c(OC)c(OC)c3)c3ccccc3C(=O)N2C)cc1 (stereo not given)	IEC-6 tox 59, APP 5UTR inh 69, Ba/F3 V617F tox 41, BaF3 parental 61 | IEC-6 cytotox cf 60
Cc1ccc(NC(=O)c2ccc(Cl)cc2[N+](=O)[O-])nc1	IEC-6 tox 38, Ba/F3 V617F tox 74, BaF3 parental 64 | IEC-6 cytotox cf 49
CC(=O)c1c(C)[nH]c(C(=O)Nc2ccc(C)cc2Br)c1C	none (no result: APP 5UTR inh, Ba/F3 V617F tox, BaF3 parental)
CCn1c(=O)cc(OCC(=O)NCc2ccc(C)o2)c2ccccc21	IEC-6 tox 23 | IEC-6 cytotox cf inactive
Cc1cc(S(=O)(=O)N2c3ccc(F)cc3CCC2C)ccc1-n1cnnn1 (stereo not given)	none (no result: APP 5UTR inh, Ba/F3 V617F tox, BaF3 parental)
CCOC(=O)CSC1=C(C#N)C(c2ccc(C)o2)CC(=O)N1 (stereo not given)	IEC-6 tox 83, APP 5UTR inh 95, Ba/F3 V617F tox 74, BaF3 parental 79 | IEC-6 cytotox cf 59
Cc1cccc(N=C2NC(=O)c3cc([N+](=O)[O-])ccc32)c1	none
Cc1nc2ccc(C(=O)N3c4ccccc4CC3C)cc2s1 (stereo not given)	IEC-6 tox 25 | IEC-6 cytotox cf 34
Nc1ccccc1C(=O)NNC1=C(C(=O)C(F)(F)F)CCC1	IEC-6 tox 34 (no result: APP 5UTR inh) | IEC-6 cytotox cf inactive
CC(C)S(=O)(=O)c1csc(C(=O)Nc2ccc(F)cc2)c1N	none (no result: APP 5UTR inh)
Cc1ccc(C(=O)Nc2cccc(N3C(=O)C4CCC(C)CC4C3=O)c2)cc1 (stereo not given)	none (no result: APP 5UTR inh, Ba/F3 V617F tox, BaF3 parental)
CNc1ccc(/C=C2\COc3ccccc3C2=O)cc1[N+](=O)[O-]	none
O=c1[nH]c(=O)n([C@H]2C[C@H](O)[C@@H](CO)O2)cc1C(F)(F)F	IEC-6 tox 85, APP 5UTR inh 59, Ba/F3 V617F tox 96, BaF3 parental 88 | IEC-6 cytotox cf 80
Cc1ccc(S(=O)(=O)/N=C2/C=C(Sc3ncn[nH]3)C(=O)c3ccccc32)cc1	IEC-6 tox 26, APP 5UTR inh 64, Ba/F3 V617F tox 73, BaF3 parental 72 | IEC-6 cytotox cf inactive
CCOP(=O)(OCC)c1nc(-c2ccc(OC)cc2)oc1N1CCOCC1	none (no result: APP 5UTR inh)
CC(C)Cn1c([N+](=O)[O-])nc2c1c(=O)[nH]c(=O)n2C	none (no result: APP 5UTR inh)
CCN(c1ccc(OC)cc1)S(=O)(=O)c1ccc(-c2cc(C)no2)s1	none (no result: APP 5UTR inh, Ba/F3 V617F tox, BaF3 parental)
CN1CCN(c2ccc(S(=O)(=O)N3CCCCC3)cc2NC(=O)c2ccc(F)cc2F)CC1	none
COC(=O)c1cn(C(=O)c2ccc(OC)cc2)c2ccccc12	IEC-6 tox 52 (no result: APP 5UTR inh, Ba/F3 V617F tox, BaF3 parental) | IEC-6 cytotox cf 34
COc1ccc2nc(-c3ccccc3)[nH]c2c1	none
NC(=O)C1CCCN1S(=O)(=O)c1ccc2ccccc2c1 (stereo not given)	none (no result: APP 5UTR inh, Ba/F3 V617F tox, BaF3 parental)
O=C(CSc1nc2ccccc2n1-c1ccccc1)Nc1ncc(Cl)cc1Cl	IEC-6 tox 64 | IEC-6 cytotox cf 39
O=C(NNC1=C(C(=O)C(F)(F)F)CCC1)c1ccccc1O	none
CCOC(=O)c1[nH]c(C)c(C(=O)OC(C)C(=O)Nc2ncc(Cl)cc2Cl)c1C (stereo not given)	none
CCOC(=O)Nc1ccc2nc(Sc3ccc(Cl)cc3)sc2c1	IEC-6 tox 38 (no result: APP 5UTR inh) | IEC-6 cytotox cf 24
Cc1ccc(Nc2nc(N)nc(CCl)n2)c(C)c1	IEC-6 tox 100, Ba/F3 V617F tox 99, BaF3 parental 30 (no result: APP 5UTR inh) | IEC-6 cytotox cf inactive
CNCC(O)Cn1c2c(c3ccccc31)CCCC2 (stereo not given)	none
Cc1cccc(-n2c(SCC(=O)Nc3ncc(Cl)cc3Cl)nc3ccccc32)c1	IEC-6 tox 67 | IEC-6 cytotox cf 47
O=C(O)CCNS(=O)(=O)c1ccccc1	none
C[C@]12CC[C@@H]3c4ccc(OC(=O)c5ccccc5)cc4CC[C@H]3[C@@H]1CC[C@@H]2O	none
Cn1c(=O)[nH]c(=O)c2c1nc([N+](=O)[O-])n2Cc1ccccc1	IEC-6 tox 38, Ba/F3 V617F tox 95, BaF3 parental 77 (no result: APP 5UTR inh) | IEC-6 cytotox cf inactive
